For some of these results: Results with a measured potency or affinity are listed apart.
Columns and labels:
Parameters in all cases: scale not given: direction of the effect not stated beside the values
[1] = target: Protein translocase subunit SecA (Escherichia coli (strain K12)) (UniProt P10408); experiment: Assay to Identify E. coli SecA ATPase Inhibitors; format: functional; details: 30 µM
[2] = target: T1, Ubiquitin-activating enzyme e1, putative (Leishmania donovani (strain BPK282A1)) (UniProt E9BSI1); experiment: Leishmania donovani Ubiquitin Activating Enzyme (LdE1); format: functional; details: 30 µM
T1 sequence (whole entry): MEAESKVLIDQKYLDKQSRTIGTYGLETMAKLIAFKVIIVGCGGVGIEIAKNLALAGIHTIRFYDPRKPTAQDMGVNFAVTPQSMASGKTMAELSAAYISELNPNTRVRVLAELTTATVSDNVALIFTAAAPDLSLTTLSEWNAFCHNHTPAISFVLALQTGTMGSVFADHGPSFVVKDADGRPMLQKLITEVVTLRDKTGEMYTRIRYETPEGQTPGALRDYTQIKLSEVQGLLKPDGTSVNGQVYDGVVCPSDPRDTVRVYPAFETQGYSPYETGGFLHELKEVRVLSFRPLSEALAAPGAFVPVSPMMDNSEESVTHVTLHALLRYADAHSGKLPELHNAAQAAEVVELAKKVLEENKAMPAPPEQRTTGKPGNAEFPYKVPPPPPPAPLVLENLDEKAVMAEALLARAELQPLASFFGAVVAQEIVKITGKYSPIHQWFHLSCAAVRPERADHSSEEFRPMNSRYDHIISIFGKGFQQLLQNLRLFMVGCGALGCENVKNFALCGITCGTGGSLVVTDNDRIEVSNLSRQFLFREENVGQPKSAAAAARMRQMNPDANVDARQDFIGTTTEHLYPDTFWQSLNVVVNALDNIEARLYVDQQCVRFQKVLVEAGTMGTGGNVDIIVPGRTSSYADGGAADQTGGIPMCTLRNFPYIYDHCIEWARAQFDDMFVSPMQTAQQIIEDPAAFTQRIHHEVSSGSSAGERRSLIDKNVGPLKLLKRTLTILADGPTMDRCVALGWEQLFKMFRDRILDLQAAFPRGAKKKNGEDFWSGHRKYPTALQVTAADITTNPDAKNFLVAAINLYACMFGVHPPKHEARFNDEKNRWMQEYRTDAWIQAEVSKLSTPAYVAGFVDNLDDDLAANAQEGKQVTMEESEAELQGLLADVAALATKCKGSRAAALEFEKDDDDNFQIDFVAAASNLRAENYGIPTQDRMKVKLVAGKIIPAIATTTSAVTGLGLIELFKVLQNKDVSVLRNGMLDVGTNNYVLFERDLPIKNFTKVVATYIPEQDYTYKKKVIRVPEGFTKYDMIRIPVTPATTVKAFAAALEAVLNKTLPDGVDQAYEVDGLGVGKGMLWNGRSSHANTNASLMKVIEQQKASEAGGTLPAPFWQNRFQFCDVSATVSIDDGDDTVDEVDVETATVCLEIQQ

[3] = target: AMP-activated protein kinase, AMPK (Homo sapiens) (UniProt P54646+O43741+P54619+Q9UGJ0+Q9Y478+Q13131+Q9UGI9); experiment: AMP-dependent Kinase enzyme assay. An in vitro enzyme assay that detects ADP turnover that is directly proportional to AMPK activity. This uses naive AMPK that is activated during the assay with MK-8722; format: functional; details: 30 µM
[4] = target: Sialic acid-binding Ig-like lectin 9 (Homo sapiens) (UniProt Q9Y336); experiment: Hs-Siglec9 ALPHAscreen SOP 20170721; details: 10 µM
Trypanosoma cruzi = experiment: Trypanosoma cruzi phosphomannomutase and mannose-1-phosphate guanylyltransferase assay; format: functional; details: 10 µM
[5] = target: T2, Arginase-2, mitochondrial (Homo sapiens) (UniProt P78540); experiment: in vitro enzyme assay to detect the production of urea directly proportional to the activity of Arginase II; format: functional; details: 33.3 µM; note: in the data most compounds retested in dose-response had high values
T2 sequence (whole entry): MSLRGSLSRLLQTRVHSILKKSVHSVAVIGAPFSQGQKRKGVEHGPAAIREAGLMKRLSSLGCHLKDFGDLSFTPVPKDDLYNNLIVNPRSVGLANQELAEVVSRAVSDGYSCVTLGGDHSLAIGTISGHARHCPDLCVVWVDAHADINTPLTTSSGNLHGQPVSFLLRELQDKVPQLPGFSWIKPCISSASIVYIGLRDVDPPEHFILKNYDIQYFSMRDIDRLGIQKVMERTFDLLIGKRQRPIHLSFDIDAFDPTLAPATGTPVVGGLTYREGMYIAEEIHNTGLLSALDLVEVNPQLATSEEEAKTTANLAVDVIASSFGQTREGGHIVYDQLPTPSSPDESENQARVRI

[6] = target: T3, Proteasome subunit beta (Trypanosoma cruzi) (UniProt O96673); experiment: Trypanosoma cruzi proteasome chymotrypsin-like activity (TcProtChymo) assay.; note: in the data most compounds retested in dose-response had high values; format: functional; details: 9.37 µM
T3 sequence (whole entry): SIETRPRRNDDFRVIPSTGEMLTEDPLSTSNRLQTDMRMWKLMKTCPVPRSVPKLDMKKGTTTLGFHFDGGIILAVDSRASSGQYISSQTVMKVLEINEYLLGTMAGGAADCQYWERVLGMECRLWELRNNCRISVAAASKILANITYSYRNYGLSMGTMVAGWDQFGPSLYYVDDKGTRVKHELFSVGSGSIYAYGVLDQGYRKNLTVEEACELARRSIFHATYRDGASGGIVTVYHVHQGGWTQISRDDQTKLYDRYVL

Homo sapiens = organism: Homo sapiens; experiment: To identify inhibition of the IFN signalling (Jak-Stat) pathway via expression of an eGFP reporter gene under the control of an IFN-stimulated response element (ISRE) containing MxA promoter.; format: functional; details: 30 µM
[7] = target: T4, Tyrosyl-tRNA synthetase, putative (Trypanosoma cruzi (strain CL Brener)) (UniProt Q4DSP6); experiment: Trypanosoma cruzi tyrosyl tRNA synthetase (TcYRS) _High Tyrosine SOP; format: functional; details: 30 µM; note: in the data most compounds retested in dose-response had high values
T4 sequence (whole entry): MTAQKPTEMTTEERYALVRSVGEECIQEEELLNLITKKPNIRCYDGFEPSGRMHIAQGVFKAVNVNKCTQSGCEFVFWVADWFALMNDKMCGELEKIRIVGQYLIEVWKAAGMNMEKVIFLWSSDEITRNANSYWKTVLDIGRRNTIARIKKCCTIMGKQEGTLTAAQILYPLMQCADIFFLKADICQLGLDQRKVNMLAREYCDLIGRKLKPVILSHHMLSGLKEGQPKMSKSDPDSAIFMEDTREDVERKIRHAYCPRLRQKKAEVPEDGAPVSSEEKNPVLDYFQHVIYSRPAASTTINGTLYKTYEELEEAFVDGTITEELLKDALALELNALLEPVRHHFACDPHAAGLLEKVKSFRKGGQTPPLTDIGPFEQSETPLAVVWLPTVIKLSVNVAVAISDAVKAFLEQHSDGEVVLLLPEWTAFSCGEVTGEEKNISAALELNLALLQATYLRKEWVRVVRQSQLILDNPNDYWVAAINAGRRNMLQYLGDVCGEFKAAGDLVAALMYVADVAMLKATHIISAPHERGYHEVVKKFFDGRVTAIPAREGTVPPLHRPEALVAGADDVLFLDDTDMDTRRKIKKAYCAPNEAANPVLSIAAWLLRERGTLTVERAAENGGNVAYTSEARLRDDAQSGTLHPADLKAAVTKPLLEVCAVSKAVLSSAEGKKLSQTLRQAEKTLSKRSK

[8] = target: T4, Tyrosyl-tRNA synthetase, putative (Trypanosoma cruzi (strain CL Brener)); experiment: Trypanosoma cruzi tyrosyl tRNA synthetase (TcYRS) SOP; format: functional; details: 30 µM
[9] = target: Chromo domain-containing protein 1 (Saccharomyces cerevisiae (strain ATCC 204508 / S288c) (Baker's yeast)) (UniProt P32657); experiment: ScCHD-1 Enzyme Inhibition Assay; format: functional; details: 30 µM; note: in the data most compounds retested in dose-response had high values
Chromo domain-containing protein 1 (Saccharomyces cerevisiae (strain ATCC 204508 / S288c) (Baker's yeast)), sequence (P32657 whole entry, the tested form may be a part): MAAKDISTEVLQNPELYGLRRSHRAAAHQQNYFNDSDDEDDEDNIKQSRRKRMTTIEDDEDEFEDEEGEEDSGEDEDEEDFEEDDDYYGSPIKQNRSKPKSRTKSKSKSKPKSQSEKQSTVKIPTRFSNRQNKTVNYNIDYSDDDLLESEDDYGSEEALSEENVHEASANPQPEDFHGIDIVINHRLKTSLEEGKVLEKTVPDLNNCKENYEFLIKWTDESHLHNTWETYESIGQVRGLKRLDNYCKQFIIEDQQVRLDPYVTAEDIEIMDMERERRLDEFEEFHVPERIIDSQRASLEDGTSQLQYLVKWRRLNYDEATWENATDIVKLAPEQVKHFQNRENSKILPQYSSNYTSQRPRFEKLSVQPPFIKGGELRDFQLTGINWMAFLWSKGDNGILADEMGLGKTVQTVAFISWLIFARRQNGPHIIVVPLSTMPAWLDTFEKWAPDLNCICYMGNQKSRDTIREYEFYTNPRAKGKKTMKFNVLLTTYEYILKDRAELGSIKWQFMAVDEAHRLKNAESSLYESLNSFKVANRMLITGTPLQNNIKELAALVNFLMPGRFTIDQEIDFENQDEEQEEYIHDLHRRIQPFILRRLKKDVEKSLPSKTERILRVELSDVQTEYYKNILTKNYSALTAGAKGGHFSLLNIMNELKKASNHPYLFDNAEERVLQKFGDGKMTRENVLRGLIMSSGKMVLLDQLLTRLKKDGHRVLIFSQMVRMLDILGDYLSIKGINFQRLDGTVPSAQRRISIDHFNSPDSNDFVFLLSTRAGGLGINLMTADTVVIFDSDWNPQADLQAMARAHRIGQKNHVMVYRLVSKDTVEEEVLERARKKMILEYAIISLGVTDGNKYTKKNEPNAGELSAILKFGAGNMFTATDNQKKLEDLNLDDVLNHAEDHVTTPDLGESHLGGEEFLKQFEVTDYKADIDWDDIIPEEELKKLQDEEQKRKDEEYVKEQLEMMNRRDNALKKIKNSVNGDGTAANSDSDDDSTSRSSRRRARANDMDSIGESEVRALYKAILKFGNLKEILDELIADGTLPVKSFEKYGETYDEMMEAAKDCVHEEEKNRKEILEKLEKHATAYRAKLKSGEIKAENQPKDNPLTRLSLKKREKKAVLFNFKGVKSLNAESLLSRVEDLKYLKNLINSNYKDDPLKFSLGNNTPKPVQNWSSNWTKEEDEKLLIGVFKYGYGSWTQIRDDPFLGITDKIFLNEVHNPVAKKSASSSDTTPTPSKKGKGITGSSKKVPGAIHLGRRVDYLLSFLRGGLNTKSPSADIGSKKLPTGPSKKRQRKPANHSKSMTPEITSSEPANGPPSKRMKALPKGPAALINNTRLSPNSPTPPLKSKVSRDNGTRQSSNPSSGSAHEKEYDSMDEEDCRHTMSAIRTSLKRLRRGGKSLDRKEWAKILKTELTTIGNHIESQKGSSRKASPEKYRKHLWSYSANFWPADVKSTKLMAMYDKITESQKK

Protein translocase subunit SecA (Escherichia coli (strain K12)), sequence (P10408 whole entry): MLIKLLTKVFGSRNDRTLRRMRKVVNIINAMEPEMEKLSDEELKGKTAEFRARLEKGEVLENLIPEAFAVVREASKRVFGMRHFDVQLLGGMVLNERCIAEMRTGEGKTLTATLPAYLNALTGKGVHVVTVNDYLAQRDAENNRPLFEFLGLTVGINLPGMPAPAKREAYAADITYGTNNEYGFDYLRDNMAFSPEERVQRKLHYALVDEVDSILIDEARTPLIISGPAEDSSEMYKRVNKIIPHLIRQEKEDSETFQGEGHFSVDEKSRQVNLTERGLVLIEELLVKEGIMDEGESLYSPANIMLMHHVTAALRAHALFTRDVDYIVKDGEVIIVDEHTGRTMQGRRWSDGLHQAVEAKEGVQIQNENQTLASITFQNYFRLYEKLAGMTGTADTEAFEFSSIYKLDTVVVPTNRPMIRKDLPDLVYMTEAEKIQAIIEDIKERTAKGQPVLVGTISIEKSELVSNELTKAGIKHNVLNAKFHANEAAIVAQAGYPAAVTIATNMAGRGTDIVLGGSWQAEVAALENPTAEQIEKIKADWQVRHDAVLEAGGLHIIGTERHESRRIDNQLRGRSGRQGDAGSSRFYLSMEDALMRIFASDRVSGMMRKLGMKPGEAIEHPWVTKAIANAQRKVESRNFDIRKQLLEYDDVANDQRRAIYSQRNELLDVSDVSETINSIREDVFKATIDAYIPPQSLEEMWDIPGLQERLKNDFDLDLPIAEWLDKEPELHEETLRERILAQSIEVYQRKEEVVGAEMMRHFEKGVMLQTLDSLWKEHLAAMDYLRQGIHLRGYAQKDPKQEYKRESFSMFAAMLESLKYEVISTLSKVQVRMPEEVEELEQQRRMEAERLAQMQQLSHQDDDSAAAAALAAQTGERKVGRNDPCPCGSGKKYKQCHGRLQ
Sialic acid-binding Ig-like lectin 9 (Homo sapiens), sequence (Q9Y336 whole entry): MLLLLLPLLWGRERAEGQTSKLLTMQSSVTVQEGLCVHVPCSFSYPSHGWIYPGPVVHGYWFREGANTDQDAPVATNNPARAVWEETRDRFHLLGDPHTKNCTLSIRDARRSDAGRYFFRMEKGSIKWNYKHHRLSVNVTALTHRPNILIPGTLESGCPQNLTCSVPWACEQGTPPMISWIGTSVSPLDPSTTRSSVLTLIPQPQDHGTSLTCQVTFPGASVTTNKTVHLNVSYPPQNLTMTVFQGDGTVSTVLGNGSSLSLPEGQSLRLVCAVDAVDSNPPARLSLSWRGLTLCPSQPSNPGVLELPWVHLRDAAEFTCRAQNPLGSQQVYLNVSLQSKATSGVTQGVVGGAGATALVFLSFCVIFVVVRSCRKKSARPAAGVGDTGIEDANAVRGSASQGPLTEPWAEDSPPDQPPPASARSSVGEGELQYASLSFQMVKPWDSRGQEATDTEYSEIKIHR

| SMILES | Percent Effect [1] [%] | Percent Effect [2] [%] | Percent Effect [3] [%] | Percent Effect [4] [%] | Percent Effect (Trypanosoma cruzi) [%] | Percent Effect [5] [%] | Percent Effect [6] [%] | Percent Effect (Homo sapiens) [%] | Percent Effect [7] [%] | Percent Effect [8] [%] | Percent Effect [9] [%] |
| --- | --- | --- | --- | --- | --- | --- | --- | --- | --- | --- | --- |
| CC(=O)c1cccc(NC(=O)COc2c(C)n(C)ccc2=O)c1 | -3.77 | 9.33 | 5.33 | 5.82 | -2.95 | -12.5 | 16.1 | 7.79 | 7.41 | 20.5 | -2.85 |
| CNC(=O)c1ccc(C(=O)N2CCCC2c2cnn(C)c2)cn1 (stereo not given) | -3.23 | 7.89 | -6.87 | 5.79 | 3.08 | -2.88 | 9.05 | -13.2 | 5.42 | 6.17 | -6.61 |
| O=C(c1ccc(Br)o1)N1CCCCC1Cn1cccn1 (stereo not given) | -1.08 | 2.7 | -1.88 | 12.6 | 0.279 | 0.924 | 15.3 | 18.2 | 0.99 | 3.66 | 0.762 |
| CC(C)Cc1noc(CN2CCOCC2)n1 | -1.04 | 7.89 | -1.16 | 2.11 | 2.07 | 1.15 | 15.7 | -19.8 | 5.39 | 12.2 | -7.16 |
| Cc1cc(C)nc(Nc2cccc(C3CCCN(C)C3)n2)n1 (stereo not given) | -4.27 | 1.35 | 9.63 | -3.78 | 2.77 | -3.94 | 4.68 | -3.42 | 2.15 | 6.49 | -16.2 |
